From PubChem BioAssay come the findings set out here.

As a reminder, the inhibition is the change of the read-out against control, counted positive when it falls.

The source made the active and inactive calls.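 How the source made its calls, unless noted: active means NADPH fluorescence slope more negative than the mean of all samples by about 3 SD, 99.7% confidence; inactive means the rest.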

Test [1] in a line: inhibitors of TNFa-induced NFkB p65 translocation, primary screen, imaging, HUVEC, MLSMR starter and 10KST1 sets (AID 438;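 active means inhibition above 20% together with a positive visual image hit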;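 further: compound added about 3h40 before a 20 min TNFalpha stimulation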;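 on inhibition: signal is the nuclear over cytoplasmic p65 intensity ratio per well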). Particulars: HUVEC TNFa-induced p65 nuclear translocation; cell count: measured here: nuclei count (cytotoxicity indicator), at 2.08 µM; inhibition: at 2 µM, stronger effect = higher value, 0% TNFa-plus-vehicle, 100% no-TNFa wells.
Test [2] can be described thus: inhibitors of mutant huntingtin aggregation, primary screen, imaging, exon1htt(103Q)mCFP cells, high-content imaging (AID 483;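 active means visual image review flags a hit and inhibition of aggregation exceeds 20%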;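 further: compound exposure lasted 3 days before fixation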;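 on nuclei count: percent of the per-plate median nuclei count of sample wells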). The note with it: exon1htt(103Q)mCFP cell line, aggregate imaging, at 2 µM; inhibition of aggregation: stronger effect = higher value; nuclei count: measured here: cell count, toxicity.
The nature of test [3]: inhibitors of E-selectin induction by TNFa, primary screen, imaging, HUVEC, immunofluorescence, MLSMR starter and 10KST1 sets (AID 487;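 active means visually confirmed hit in the image check and inhibition above 20%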;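 on inhibition: signal is fraction of cell area covered by stained E-selectin grains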;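 on nuclei count: 100% = median nuclei count of all wells on the same plate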). The note with it: HUVEC TNFalpha-induced E-selectin immunofluorescence imaging, at 2 µM; inhibition: stronger effect = higher value; nuclei count: measured here: cell number, toxicity.
In test [4] the target is Voltage-gated potassium channel subunit beta-2 (Rattus norvegicus) (UniProt P62483). Put plainly: KvBeta enzyme negative modulators, primary screen, biochemical, NADPH fluorescence (AID 622;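 active means fluorescence slope higher than the sample average by over 3 SD, cut at about -0.22 in these data, passing the limit was not always enough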;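 further: slope of raw intensity against log time taken from 70 to 1610 s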). Particulars: recombinant KvBeta, 4-cyanobenzaldehyde reduction, at 10 µM, stronger effect = higher value.
Voltage-gated potassium channel subunit beta-2 (Rattus norvegicus), sequence (P62483 whole entry, looked up): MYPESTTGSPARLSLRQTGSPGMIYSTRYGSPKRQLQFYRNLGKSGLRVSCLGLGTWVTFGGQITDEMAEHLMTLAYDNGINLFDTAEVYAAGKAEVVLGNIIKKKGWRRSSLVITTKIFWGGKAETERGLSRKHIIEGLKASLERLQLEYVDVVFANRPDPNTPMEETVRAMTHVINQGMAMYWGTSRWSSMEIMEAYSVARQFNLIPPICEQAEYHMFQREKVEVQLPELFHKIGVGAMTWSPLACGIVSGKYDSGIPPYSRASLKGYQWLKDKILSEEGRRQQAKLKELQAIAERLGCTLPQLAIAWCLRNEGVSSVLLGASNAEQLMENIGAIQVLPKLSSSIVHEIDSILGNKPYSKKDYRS
Test [5] shares this target. The test can be described thus: KvBeta positive modulators, primary screen, biochemical, NADPH fluorescence (AID 623).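 Further: fluorescence intensity change per second fitted from 20 to 320 s.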 The note with it: Recombinant KvBeta, NADPH fluorescence decrease slope, 10 min; at 10 µM; stronger effect = lower value.
Test [6] deals with Alpha-2C adrenergic receptor (Homo sapiens) (UniProt P18825). Put plainly: modulators of alpha2C/GIRK thallium flux, primary screen, cell-based, HEK293 alpha2C/GIRK1/2 (AID 624;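 active means fluorescence slope after compound addition differing from the mean of all screened samples at 99.7% confidence, in either direction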;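 further: slope of fluorescence ratio to pre-addition baseline per second over 15 to 24 s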). The note with it: thallium flux BTC fluorescence, at 10 µM, actives lie on both sides.
Alpha-2C adrenergic receptor (Homo sapiens), sequence (P18825 whole entry, looked up): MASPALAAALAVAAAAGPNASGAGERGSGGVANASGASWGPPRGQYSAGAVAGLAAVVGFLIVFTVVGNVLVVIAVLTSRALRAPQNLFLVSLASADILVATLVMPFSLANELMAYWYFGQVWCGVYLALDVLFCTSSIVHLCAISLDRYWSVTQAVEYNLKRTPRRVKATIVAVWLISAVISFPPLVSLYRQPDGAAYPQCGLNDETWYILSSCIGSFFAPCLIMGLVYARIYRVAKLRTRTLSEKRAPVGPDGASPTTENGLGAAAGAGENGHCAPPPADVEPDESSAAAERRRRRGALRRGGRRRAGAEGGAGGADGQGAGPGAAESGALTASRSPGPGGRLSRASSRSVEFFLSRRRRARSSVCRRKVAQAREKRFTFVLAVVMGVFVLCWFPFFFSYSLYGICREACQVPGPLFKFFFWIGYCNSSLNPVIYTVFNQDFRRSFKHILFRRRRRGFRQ
Test [7] in a line: inhibitors of Sendai virus-induced IRF3 signaling, primary screen, TLR/RLR signaling modifier project, cell-based, Sendai virus stimulus, luciferase, 10K MLSCN set (AID 602276;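 active means inhibition at or above 50% at 10 µM; inactive means inhibition below 50%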;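 further: firefly luciferase from ISG56 promoter only with Renilla not read in this screen; 0% = Sendai virus plus DMSO and 100% = medium plus DMSO without virus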). The note with it: HEK293 RL24 IRF3 luciferase reporter, at 10 µM, stronger effect = higher value. In general terms: In a reporter assay the amount or activity of a reporter protein is the signal.
Test [8] in a line: inhibitors of poly I:C-induced TLR3 signaling, primary screen, cell-based, poly I:C stimulus, luciferase, 10K MLSCN set (AID 602277;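 active means inhibition of the reporter signal at or above 50%; inactive means inhibition below 50%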). The note with it: HEK293-TLR3 RL24 IRF3 luciferase reporter, at 10 µM, stronger effect = higher value.

For the compound `CCN(CC)CCOC(=O)c1c(C)oc2ccc(O)cc12`, the cell count in test [1] turned out to be 418. For the same compound, the inhibition was 11.9% (inactive) in test [1], 30.6% (inactive) in test [3], 8.25% (inactive) in test [7] and 6.72% (inactive) in test [8]. In addition, the inhibition of aggregation in test [2] is -8.4% (inactive). The values for the nuclei count in test [2] and in test [3] were 74.1% and 106%, respectively. Also, the fluorescence slope in test [4] was -0.5 (inactive). Further, the NADPH fluorescence slope in test [5] was -8e-05 (inactive). Further, in test [6], the slope is 0.00511 (inactive).

Consider `CCOc1ccc(C2CC(c3cccc(C)c3)n3ncnc3N2)cc1` (centres undefined), for which the cell count in test [1] worked out at 666. The inhibition in test [1] was 0.3% (inactive); in test [3] it was -13.6% (inactive); in test [7], -8.73% (inactive); in test [8], 10.7% (inactive). In addition, the inhibition of aggregation in test [2] was -18.7% (inactive). Besides, the nuclei count in test [2] amounted to 90.6%; in test [3], 109%. Moreover, in test [4], the fluorescence slope was -0.622 (inactive). In addition, the NADPH fluorescence slope in test [5] was 1.7e-06 (inactive). Further, in test [6], the slope was 0.0075 (inactive).

As to `Cc1cccc(-c2cc3nc4c(c(N5CCC6(CC5)OCCO6)n3n2)CCCC4)c1`, the cell count in test [1] was 627. Also, the inhibition in test [1] was -5.5% (inactive); in test [3] it was -139% (inactive); in test [7] it was -1.5% (inactive); in test [8] it was -27.3% (inactive). The inhibition of aggregation in test [2] is 19.8% (inactive). For the same compound, the results for the nuclei count in test [2] and in test [3] were 116% and 156%, respectively. In test [4], the fluorescence slope is -0.419 (inactive). For the same compound, the NADPH fluorescence slope in test [5] is 4.7e-05 (inactive). In addition, in test [6], the slope is 0.00699 (inactive).

As for `O=C(Nc1ccccc1C(=O)N1CCOCC1)C1COc2ccccc2O1` (centres undefined), in test [1], the cell count is 355. The inhibition in test [1] is 3.3% (inactive); in test [3], -70.1% (inactive); in test [7], 6.31% (inactive); in test [8] it was 11.6% (inactive). Further, the inhibition of aggregation in test [2] is -5.7% (inactive). In addition, the values for the nuclei count in test [2] and in test [3] were 105% and 123%, respectively. The fluorescence slope in test [4] was -0.437 (inactive). In addition, the NADPH fluorescence slope in test [5] is -1.5e-05 (inactive). Besides, the slope in test [6] was 0.00506 (inactive).

For `Cc1cc(C)c2[nH]c(=O)c(C(c3nnnn3Cc3ccc4c(c3)OCO4)N3CCC(C)CC3)cc2c1` (centres undefined), the cell count in test [1] was 716. Moreover, the inhibition in test [1] was -1.6% (inactive); in test [3], 70% (inactive); in test [7] it was -4.82% (inactive); in test [8], 18.2% (inactive). For the same compound, in test [2], the inhibition of aggregation is 2.1% (inactive). Also, the nuclei count in test [2] is 98.1%; in test [3] it was 73.2%. The fluorescence slope in test [4] is -0.428 (inactive). For the same compound, the NADPH fluorescence slope in test [5] is 6.4e-06 (inactive). Further, the slope in test [6] was 0.0051 (inactive).

For `CC(=O)OC1c2ccccc2C(=O)N1Cc1ccccc1Cl` (centres undefined), in test [1], the cell count was determined as 468. The inhibition is -2.8% (inactive) in test [1], -13.3% (inactive) in test [3], 4.84% (inactive) in test [7] and 27.6% (inactive) in test [8]. Moreover, the inhibition of aggregation in test [2] was 34% (inactive). For the same compound, the nuclei count in test [2] turned out to be 61%; in test [3], 106%. Moreover, in test [4], the fluorescence slope is -0.552 (inactive). The NADPH fluorescence slope in test [5] is -4.6e-05 (inactive). Besides, the slope in test [6] was 0.00651 (inactive).

`COc1cccc(C(=O)NCc2nnc(SCC(=O)Nc3nccs3)n2-c2ccccc2)c1`: the cell count in test [1] stood at 756. For the same compound, the inhibition in test [1] was -9.1% (inactive); in test [3], -20.4% (inactive); in test [7] it was 10.5% (inactive); in test [8], 35.1% (inactive). Further, the inhibition of aggregation in test [2] was -1.7% (inactive). The nuclei count in test [2] stood at 120%; in test [3], 107%. Moreover, the fluorescence slope in test [4] was -0.626 (inactive). Moreover, the NADPH fluorescence slope in test [5] is 1.6e-05 (inactive). Also, the slope in test [6] is 0.0057 (inactive).

Turning to `CCOc1cc(NC(=O)c2ccco2)c(OCC)cc1NC(=O)CCC(=O)NCc1cccnc1`, in test [1], the cell count worked out at 600. In addition, the inhibition in test [1] was 4.9% (inactive); in test [3] it was 16% (inactive); in test [7], 9.41% (inactive); in test [8], 23.3% (inactive). The inhibition of aggregation in test [2] is 2.6% (inactive). The results for the nuclei count in test [2] and in test [3] were 97.7% and 90.3%, respectively. The fluorescence slope in test [4] is -0.358 (inactive). In test [5], the NADPH fluorescence slope was 1.7e-05 (inactive). Further, the slope in test [6] was 0.00315 (inactive).

As to `CCOC(=O)/C=C1\CC(=O)Nc2nonc2N1`, in test [1], the cell count was 330. Besides, the inhibition was -3.4% (inactive) in test [1], -22.6% (inactive) in test [3], 22% (inactive) in test [7] and 21.4% (inactive) in test [8]. In addition, in test [2], the inhibition of aggregation is 2% (inactive). Also, the nuclei count stood at 105% in test [2] and 118% in test [3]. Moreover, in test [4], the fluorescence slope is -0.507 (inactive). Moreover, the NADPH fluorescence slope in test [5] is -6.7e-05 (inactive). The slope in test [6] was 0.00414 (inactive).
